Experimental data published in PubChem BioAssay (NCI).
Compounds without any hit were thinned out: in the full panel of roughly 79,000, 15% have a hit. No stated cut-off is given here; in the data, active means growth inhibition above about 70%; inactive means the rest.

Assays:
[1] = NCI Yeast Anticancer Drug Screen. Data for the rad50 strain (AID 155);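 further: 0% = growth of vehicle-only cultures of the same strain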; conditions: S. cerevisiae rad50 strain growth inhibition; at 50.0 µM; active compounds read high
Procedure, shortened: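 A DNA repair-deficient yeast mutant serves as the test organism; compound-induced growth inhibition is calculated against vehicle-treated cells.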

[2] = NCI Yeast Anticancer Drug Screen. Data for the mec2-1 strain (AID 157); conditions: S. cerevisiae mec2-1 strain, at 50.0 µM, active compounds read high
Procedure, shortened: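 Yeast mec2-1 mutant treated with compound. Readout: growth inhibition vs vehicle controls.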

[3] = NCI Yeast Anticancer Drug Screen. Data for the sgs1 mgt1 strain (AID 161);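 further: 0% = growth of cultures given vehicle only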; conditions: S. cerevisiae sgs1 mgt1 strain, at 50.0 µM, active compounds read high
Procedure, shortened: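 Genetically altered yeast, compound exposure, growth inhibition relative to vehicle.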

[4] = NCI Yeast Anticancer Drug Screen. Data for the cln2 rad14 strain (AID 165);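 further: 0% = growth equal to vehicle treated cultures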; conditions: S. cerevisiae cln2 rad14 strain, at 50.0 µM, active compounds read high
Procedure, shortened: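 cln2 rad14 yeast strain; compound exposure; growth inhibition read vs vehicle controls.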

[5] = NCI Yeast Anticancer Drug Screen. Data for the bub3 strain (AID 167); conditions: S. cerevisiae bub3 mutant strain, at 50.0 µM, active compounds read high
Procedure, shortened: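 Inhibition values come from growth of compound-treated mutant yeast normalised to vehicle-treated controls.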

[6] = NCI Yeast Anticancer Drug Screen. Data for the mlh1 rad18 strain (AID 175); conditions: S. cerevisiae mlh1 rad18 strain growth inhibition; at 50.0 µM; active compounds read high
Procedure, shortened: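 Yeast w/ defined DNA-repair lesions; compound exposure; growth vs vehicle controls → % inhibition.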

Measured: growth inhibition

Cc1ccc2nc(NS(=O)(=O)c3cc(C)c(Cl)cc3S)[nH]c2c1
inactive: [1] 9.35% | [2] 4.35% | [3] 9.1% | [4] 8.25% | [5] 16.4% | [6] 39.9%

COc1cccc(CCNC(=O)Cc2ccccc2CCO)c1
inactive: [1] -5.8% | [2] -7.8% | [3] -46.8% | [4] 9.35% | [5] -37.9% | [6] -53.8%

C1=C\CCCC/C=C/CC/1
inactive: [1] 1.2% | [2] -4.75% | [3] -13.1% | [4] 5.3% | [5] 0.75% | [6] 10.7%

Cc1ccc(C2OC2C(=O)c2ccccc2)cc1 (centres undefined)
inactive: [1] 0.05% | [2] 0.25% | [3] -19.5% | [4] -48.5% | [5] -36% | [6] 5.85%

c1ccc(-c2c(-c3ccc4c(c3)CCCC4)c(-c3ccccc3)c3c(c2-c2ccccc2)-c2cccc4cccc-3c24)cc1
inactive: [1] -4.15% | [2] 2.8% | [3] -2.45% | [4] 13.3% | [5] -2.9% | [6] 2.75%

O=c1[nH]c2cc(Cl)ccc2nc1/C(=N\O)C(O)c1cccc([N+](=O)[O-])c1 (centres undefined)
inactive: [1] 6.7% | [2] -9.55% | [3] -7.75% | [4] 11.9% | [5] -5.1% | [6] -13.2%

c1ccc(CN2C3C4N(Cc5ccccc5)C2C2N(Cc5ccccc5)C(C(N2Cc2ccccc2)N4Cc2ccccc2)N3Cc2ccccc2)cc1
inactive: [1] 10.1% | [2] 2.35% | [3] 21.9% | [4] 3.2% | [5] 11.8% | [6] -3.6%

O=C1c2ccccc2-c2cc(Br)c(NC(=O)C3CCCCC3C(=O)O)cc21 (centres undefined)
inactive: [1] 0.2% | [2] 3.55% | [3] 20.6% | [4] 25.8% | [5] -1.2% | [6] 3.6%

CCCCCCCCCC(C(=O)OCC)(C(=O)OCC)C1CCCC1
inactive: [1] -26.9% | [2] -4.6% | [3] -12.1% | [4] 5.75% | [5] -7.8% | [6] -30.1%

Cc1cc(CO)c(O)c(CN(CC(=O)O)CC(=O)O)c1
inactive: [1] 20.2% | [2] -14.9% | [3] 5.9% | [4] -1.4% | [5] 21.6% | [6] -0.7%

Cc1ccc(NC(=S)SCc2ccc([N+](=O)[O-])cc2)cc1C
inactive: [1] 16.5% | [2] 14.8% | [3] 8.6% | [4] -8.9% | [5] 12.9% | [6] 2.95%

CS(=O)CCNC(=O)NS(=O)(=O)c1ccc(Cl)cc1 (centres undefined)
inactive: [1] -2% | [2] -18.9% | [3] -11.3% | [4] -10.2% | [5] 3.05% | [6] -3.15%

CCOC(=O)CCC(NC(=O)c1ccc(OCc2ccc3nc(OC)c(OC)nc3c2)cc1)C(=O)OCC (centres undefined)
inactive: [1] -14.2% | [2] -17.9% | [3] -21.6% | [4] 5% | [5] -4.75% | [6] 13.2%

CCCc1c(C)nc2scc(-c3ccccc3)n2c1=O
inactive: [1] 38.7% | [2] 16.5% | [3] 55.1% | [4] 37.4% | [5] 39.4% | [6] 34%

COc1ccc(C(C#N)N2CCCN(C(C#N)c3ccc(OC)cc3)C2c2ccccc2)cc1 (centres undefined)
inactive: [1] -2.1% | [2] 2.95% | [3] -9.05% | [4] -0.2% | [5] -0.1% | [6] 7.1%

CCCCCC(=O)C(C)C1(C(=O)OC)NC(=S)NC(=O)C1C#N (centres undefined)
inactive: [1] 16.8% | [2] 14.8% | [3] 13.1% | [4] 12.4% | [5] -1.9% | [6] 17.4%

CC1=CC(=O)c2cc(C)ccc2C1=O
inactive: [1] 6.1% | [2] -15% | [3] -8.35% | [4] -32.5% | [5] -2.95% | [6] -3.25%

CS/C(=N\S(=O)(=O)c1cc(C)c(Cl)cc1Cl)NNc1cnc2ccccc2n1
inactive: [1] -12.1% | [2] -23.4% | [3] -7.1% | [4] 11.9% | [5] -17.2% | [6] 1.7%

NC(=O)C(NN=C1c2ccccc2-c2ccccc21)(c1ccccc1)c1ccccc1
inactive: [1] 41% | [2] -0.2% | [3] 28% | [4] 42.8% | [5] 0.05% | [6] 18.7%

COC(=O)c1cc(/C=C/C(=O)Cc2ccccc2)cn1S(=O)(=O)c1ccccc1
inactive: [1] -6.3% | [2] -9.6% | [3] -13.5% | [4] -23.9% | [5] 1.5% | [6] 1.9%

C/C(=N/NC(N)=O)c1ccccc1Cl
inactive: [1] -3.75% | [2] 3.5% | [3] -14.9% | [4] -20.4% | [5] -6.7% | [6] 12.8%

C=C(C)C(O)CC(C)C (centres undefined)
inactive: [1] -8.6% | [2] 13.9% | [3] -15.2% | [4] 7.65% | [5] 2.95% | [6] 0.2%

CCCNC(=O)c1ccc(Cl)cc1Cl
inactive: [1] 29.8% | [2] 7.85% | [3] 18.4% | [4] -12.2% | [5] -12.5% | [6] 27.1%

Cc1cc(C(c2ccccc2)c2cc(C)cc(C(C)(C)CC(C)(C)C)c2O)c(O)c(C(C)(C)CC(C)(C)C)c1
inactive: [1] 3.9% | [2] 5% | [3] -10% | [4] 20.8% | [5] 5.2% | [6] 8%

O=C(O)c1c(O)c(O)cc2ccccc12
inactive: [1] 24.1% | [2] -17.8% | [3] -13.4% | [4] -51.5% | [5] 25.6% | [6] 23.4%

CC(=C(C#N)C#N)c1ccccc1
inactive: [1] 11% | [2] 2.5% | [3] 13.1% | [4] 6.45% | [5] 2.8% | [6] 5.45%

Cc1ccc(C(=O)/C=C/c2ccco2)cc1
inactive: [1] 49% | [2] 33.6% | [3] 46% | [4] 33.5% | [5] 34.5% | [6] 61.3%

CCC12CC3(C(=O)OC)OC1C(O)CN1CCc4c(n3c3cc(OC)ccc43)C12 (centres undefined)
inactive: [1] 6.9% | [2] -42.1% | [3] 12.2% | [4] 5.05% | [5] -9.35% | [6] 1.5%

Cc1cc(C(=O)O)ccc1C(=O)O
inactive: [1] -13.8% | [2] -31.6% | [3] -1.95% | [4] -39.4% | [5] -20.4% | [6] -25.1%

COc1ccc(NC2CC(C)N(C(=O)c3ccccc3)O2)cc1 (centres undefined)
inactive: [1] -42.1% | [2] -37.2% | [3] -19.1% | [4] 12.3% | [5] -21.6% | [6] -19.2%

N#CC1(C2CC(=O)N(c3ccccc3)C2=O)CCCCC1=O (centres undefined)
inactive: [1] 10.4% | [2] -21.7% | [3] 26.5% | [4] -3.1% | [5] 2% | [6] -6.7%

C/C=C/C1OCCC(C)O1 (centres undefined)
inactive: [1] 41.3% | [2] -12% | [3] 9.1% | [4] 21.1% | [5] 4.95% | [6] 11%

CCOC(=O)C1=C(C(C)=O)C(c2cccc([N+](=O)[O-])c2)C(C(C)=O)=C(C(=O)OCC)N1
inactive: [1] -1.8% | [2] 4.05% | [3] -8.8% | [4] -2.8% | [5] -13.6% | [6] 7.25%

CC1(C)C/C(=C/c2ccccc2)C(=O)O1
inactive: [1] -14.6% | [2] -6.95% | [3] -3.45% | [4] -31.5% | [5] -4.05% | [6] -19.3%

O=C(O)CCc1ccc(-c2ccccc2)[nH]1
inactive: [1] -14.3% | [2] -6.95% | [3] -11.7% | [4] 1.35% | [5] -29.1% | [6] -16.6%

COc1cc(OC)cc(C(=O)NN)c1
inactive: [1] 19% | [2] -2.2% | [3] 5.1% | [4] 17.4% | [5] 0.5% | [6] -18.6%

Cc1c(C)c(O)c(C)c(C)c1O
inactive: [1] -8.8% | [2] -17.1% | [3] -4.85% | [4] -13.2% | [5] 6.85% | [6] 11.4%

CCOc1ncc(C(=O)c2ccc(C)cc2)c(OCC)n1
inactive: [1] -8.55% | [2] -20.4% | [3] -6.2% | [4] -58.9% | [5] 3.6% | [6] -20.4%

[O-][n+]1c2ccccc2[n+]([O-])c2cc(O)ccc21
inactive: [1] 20.4% | [2] -4.05% | [3] 12.7% | [4] -1.3% | [5] 17.1% | [6] 50.8%
